Cycloheximide cs – counter-screen for Shiga toxin inhibitors: cycloheximide protein synthesis inhibition; cell reporter, cycloheximide protein synthesis inhibition counterscreen; max response, %; 300,000 compounds, 12% hits; in the data active means max response mostly above about 13%, no sharp cut-off; inactive means mostly below about 14%; further: read at 38.3 µM for the half of the compounds with a filed dose
Pf growth 48h – inhibits P. falciparum growth in the first generation, 48 h. AID 504832. P. falciparum luciferase growth in erythrocytes, 48 h. 310,000 compounds, 5.9% hits. Potency, µM (highest dose often 28.7 µM), actives largely listed as inhibitors
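A one-generation exposure of luciferase-tagged malaria parasites in RPMI 1640/Albumax erythrocyte culture, 37 C and 5% CO2. Inhibition is inferred from decreased luminescence after adding detection reagent.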
Pf growth 96h – inhibits malaria parasite growth, 96 h; P. falciparum luciferase reporter growth, 96 h; Potency, µM (series often up to 28.7 µM), most hits filed as inhibitors; 320,000 compounds, 6.9% hits
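P. falciparum expressing integrated firefly luciferase grown in erythrocytes (2% hematocrit, 0.05% parasitemia final) with compounds for 96 hours at 37 C, 5% CO2. Growth inhibition read as loss of luminescence after adding luciferase detection reagent.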
Shiga inhibitor – inhibitors of Shiga toxin in Vero cells; Vero cells, Shiga toxin protein synthesis inhibition reporter; inhibition, % at 38.7 µM; 290,000 compounds, 9.2% hits; AID 2315; in the data active means inhibition mostly above about 28%, no sharp cut-off; inactive means mostly below about 43%
FBPA Giardia inh – Giardia lamblia aldolase inhibition. AID 2451. purified Giardia FBPA. A8B2U2. Potency, µM (top dose mostly 59.6 µM), most hits filed as inhibitors. 290,000 compounds, 0.71% hits; further: nearly all actives have a fitted effect of over 55% in size
Target sequence (A8B2U2 whole entry, looked up): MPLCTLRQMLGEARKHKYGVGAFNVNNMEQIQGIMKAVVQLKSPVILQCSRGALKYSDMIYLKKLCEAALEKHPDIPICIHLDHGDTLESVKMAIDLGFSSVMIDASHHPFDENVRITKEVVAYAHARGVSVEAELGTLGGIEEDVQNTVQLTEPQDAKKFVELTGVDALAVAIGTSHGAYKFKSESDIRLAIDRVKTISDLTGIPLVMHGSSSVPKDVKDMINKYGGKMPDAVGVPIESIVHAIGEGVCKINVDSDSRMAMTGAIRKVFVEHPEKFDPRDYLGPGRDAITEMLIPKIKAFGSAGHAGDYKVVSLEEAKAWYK
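Giardia FBPA (40 nM reagent) was preincubated 10 min at RT with compound (up to 57.5 uM final), then substrate plus GAPDH/TPI/NAD/arsenate coupling system with diaphorase/resazurin was added; resorufin fluorescence (525/598 nm) was read after 20 min.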
NS1 function inh – blocks influenza NS1 protein function; 270,000 compounds, 0.4% hits; Potency, µM (doses to about 46.1 µM); AID 2326; calls by dose curve; further: actives are rising curves; nearly all actives have a fitted effect of over 50% in size
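A cell-based growth assay was used: compounds that relieve NS1-induced slow growth of budding yeast raise OD600. Assay medium was yeast nitrogen base with ammonium sulphate and -URA supplement, pH 6.0, with 2% galactose.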
NS1 inh valid – validation of influenza NS1 protein function inhibitors. shares compounds with NS1 function inh. influenza NS1 function cell assay, 15-point titration. activity change, negative = inhibition, % at 32.9 µM. 1,400 tested, under 10 active. AID 492980; calls by dose curve
Flu PR8 replic – influenza virus titer reduction, NS1 project. shares compounds with NS1 function inh. MDCK infected influenza A/PR/8/34, virus titer TCID50; active compounds read low. virus titer (log TCID50), log10 TCID50 at 5 µM. 95 compounds, 30% hits. AID 504647; call rule not given here
A number is an active result; - = inactive; ? = inconclusive; . = no result shown; + = active, no number; ! = a repeat was not active. An excerpt weighted towards active compounds, which were near 21% of everything screened. Unless noted, the call rests on the fitted dose curve; in most records, active means well fitted curve in the direction sought with a large enough effect; inconclusive means small, poorly fitted or top-dose-only effect, or another doubt; inactive means no such curve, though single readings can be large; an effect the other way counts as inactive or inconclusive.

SMILES	Cycloheximide cs	Pf growth 48h	Pf growth 96h	Shiga inhibitor	FBPA Giardia inh	NS1 function inh	NS1 inh valid	others
O=C1CSCN1c1cc(Cl)ccc1Cl	-	-	-	-	-	?	-
COc1ccc(-c2csc(NC(=O)CCS(=O)(=O)c3ccccc3)n2)c(OC)c1	-	-	?	-	-	-	.
CCc1ccc(NC(=O)C(C)OC(=O)c2cccc(S(=O)(=O)N3CCc4ccccc4C3)c2)cc1 (stereo unspecified)	-	-	-	-	-	14µM	-
Cc1cc(C)cc(N(CC(=O)O)S(=O)(=O)c2c(C)noc2C)c1	-	-	.	-	-	-	.
CN(CC(=O)Nc1sccc1C#N)C1CCCCC1	-	-	-	-	-	7.9µM	-
COc1cc(CNc2ccc(CNc3ncn[nH]3)cc2)ccc1OCc1ccccc1	48	-	-	40	?	?	-
CCS(=O)(=O)N1CCC(C(=O)NCc2cc(OC)ccc2OC)CC1	-	-	.	-	-	-	.
Cc1cc(N2CCCC2)nc2ccc(NC(=S)NCCCN3CCC(C)CC3)cc12	-	?	-	-	-	.	.
Cc1ccc(/C=C/C(=O)Oc2ccc(C#N)cc2)o1	-	-	-	-	-	?	-	Flu PR8 replic=7.5
COC(=O)c1ccc(C(NC(=O)OCc2ccccc2)/C(=C/[C@@H](C)C(=O)NCc2ccc(-c3ccccc3)cc2)c2cccnc2)cc1 (stereo partly specified)	.	.	.	.	-	.	.
COc1ccc(-c2csc(Nc3ccc(S(=O)(=O)Nc4cc(OC)nc(OC)n4)cc3)n2)cc1	-	-	15µM	-	-	13µM	-	Flu PR8 replic=-
CN(C(=O)COC(=O)CCc1c[nH]c2ccccc12)C(c1ccccc1)c1ccccc1	-	12µM	10µM	-	-	8.9µM	-
O=C(O)c1cc(-c2ccco2)nc2ccc(Br)cc12	-	-	?	-	-	20µM!	-
Cc1ccccc1C(=O)N1CCN(c2ccc(NC(=O)c3cccnc3)cc2)CC1	-	-	-	-	-	.	.
Cc1nn(C)c(C)c1CCC(=O)N1CCCC(C(=O)c2cccc(OC(C)C)c2)C1 (stereo unspecified)	-	-	?	-	-	-	.
COc1ccccc1-n1c(SCC(=O)N2CCOCC2)nc(O)c(Cc2ccccc2)c1=O	-	-	.	-	-	?	-
CCc1ccccc1OCCCOc1ccc(OC)cc1	-	-	-	-	-	2.8µM	-	Flu PR8 replic=-
COCCn1c(=NC(=O)c2cc(-c3cccs3)nc3ccccc23)sc2cc(S(N)(=O)=O)ccc21	-	-	-	-	-	11µM	-
Cc1[nH]c(=S)c(C#N)c(-c2ccccc2)c1C(=O)Nc1ccccc1	-	-	-	-	?	-	.
c1ccc(CCc2ccccc2-c2nc(-c3ccccn3)no2)cc1	-	?	.	-	-	-	.
Cc1ccc(N2C(=O)NC(=O)C3(Cc4ccccc4N4CCCC43)C2=O)cc1 (stereo unspecified)	-	-	?	-	-	?	.
CCCOc1ccc(C(=O)CCC(=O)OCC(=O)Nc2cccc(S(N)(=O)=O)c2)cc1	.	-	-	.	.	.	.
O=C(Cn1ncc2c3ccccc3n(Cc3ccccc3F)c2c1=O)NCC1CCCO1 (stereo unspecified)	-	-	-	-	.	-	.
CN1CCN(CCCNC(=O)c2ccc3c(c2)N(Cc2ccc(F)cc2)CCS3)CC1	-	?	10µM	-	-	2.8µM	-
CCCC(=O)Nc1ccc(Cl)c(NC(=S)NC(=O)c2cc3ccccc3o2)c1	-	-	-	-	-	?	-
SMILES	Cycloheximide cs	Pf growth 48h	Pf growth 96h	Shiga inhibitor	FBPA Giardia inh	NS1 function inh	NS1 inh valid	others
COc1cc(/C=N/NC(=O)CC2(C)OCCO2)cc(Br)c1O	-	-	-	-	-	.	.
Cc1ccc(C2=CC(C)(c3ccc(C)cc3)Nc3nc(C(F)(F)F)nn32)cc1 (stereo unspecified)	-	?	?	-	-	-	.
Cc1nc2ccc(-c3nc4ccccc4[nH]3)cc2[nH]1	35	-	-	60	-	?	-
O=c1[nH]c(C2CCCN(S(=O)(=O)c3ccc(F)cc3)C2)nc2c1nnn2Cc1ccc(F)cc1 (stereo unspecified)	-	?	-	-	-	?	-
COc1ccc(S(=O)(=O)N2CCCCC2)cc1NS(=O)(=O)c1cc(Cl)ccc1Cl	-	-	-	-	-	22µM	-	Flu PR8 replic=-
CCN(C(=O)COC(=O)c1c(C)c(-c2ccccc2)nc2ccccc12)C1CCS(=O)(=O)C1 (stereo unspecified)	-	?	?	-	-	-	.
O=C(O)c1ccccc1N[C@H](c1ccccc1)c1ccc2cccnc2c1O	.	.	.	.	.	-	.
O=C(NCc1ccc(C(F)(F)F)cc1)C12CN(Cc3ccccc3)CC1C(c1cccc([N+](=O)[O-])c1)=NO2 (stereo unspecified)	-	9.3µM	9.3µM	-	-	13µM	-
Cc1nc(Nc2nc(CSc3nc4ccccc4[nH]3)cc(=O)[nH]2)nc2ccccc12	-	?	9.3µM	-	-	14µM	-
Cc1cccc(-n2c(=S)[nH]c3c(oc4ccccc43)c2=O)c1	8.7	-	-	-	-	?	-
O=C(NCCc1c[nH]c2ccccc12)C(=O)c1c[nH]c2ccccc12	-	-	?	-	.	-	.
CC(=O)Nc1ccc(Nc2ncnc3ccccc23)cc1	14	-	-	-	-	?	-	Flu PR8 replic=-
COc1ccc(NC(=S)Nc2cccc(S(=O)(=O)N3CCCCC3)c2)cc1	-	-	-	-	-	13µM	-
Cc1ccccc1S(=O)(=O)Nc1nc2ccccc2nc1N1CCc2ccccc2C1	37	-	-	93	-	18µM	-
O=C(NC1CCCCC1)[C@H](CSCc1ccccc1)N1Cc2ccccc2C1=O	-	?	?	-	-	-	.
COc1cccc(NC(=O)CSc2nc3ccccc3c(=O)n2Cc2cccs2)c1	-	?	-	-	-	-	.
OC(CNCC(c1ccco1)N1CCCCC1)c1ccccc1 (stereo unspecified)	-	1.3µM	?	-	?	2.2µM	-
CCN(CC)S(=O)(=O)c1ccc(N2CCCC2)c(NC(=O)Cc2ccccc2)c1	-	?	?	-	-	-	.
CON(C)c1nc(Oc2ccc(=O)[nH]n2)nc(N(C)C)n1	-	-	.	-	-	?	-
O=C1C(Cl)=C(Nc2ccc(S(=O)(=O)Nc3ccccn3)cc2)C(=O)c2ccccc21	.	.	.	.	.	-	.
CN(CC(=O)Nc1c(Cl)cccc1Cl)C(=O)CCC1CCCC1	-	-	?	-	.	-	.
CCOC(=O)N1CCN(c2c(NCCCN(CC)Cc3ccccc3)c(=O)c2=O)CC1	-	?	?	-	-	1µM	-
